High-throughput results from PubChem.
Most compounds without a hit are left out; they make up all but 11% or so of the library.
PNC assembly inh: blocks assembly of the perinucleolar compartment; PC3M PTB-GFP, PNC prevalence imaging, 16 h; stronger effect = lower value; activity change (PNC), negative = inhibition, % at 10 µM; actives 3.1% (n = 140,000);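 active means readout at or below -70, meaning at least 70% loss of cells showing the perinucleolar compartment, a nuclear body marking cancer cells; inconclusive means readout between -30 and a set limit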;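 further: plate controls were DMSO wells for no effect and camptothecin positive control wells for full effect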
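Read-out is percentage of cells bearing a perinucleolar compartment, from automated 20x imaging of fixed, Hoechst-stained PC3M PTB-GFP cells. Cells were seeded 4 h, then exposed 16 h to compound (23 nl of library stock) in duplicate plates.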
HPGD inh: HPGD (human) dehydrogenase inhibition; Potency, µM, inactives show top-dose activity change, negative = inhibition, actives largely listed as inhibitors; AID 894; purified HPGD, NADH fluorescence kinetic, PGE2 substrate; actives 4.3% (n = 150,000); P15428; further: potency means the concentration at half of the fitted maximal effect
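20 nM HPGD preincubated 15 min at room temperature with compound in 50 mM Tris-HCl pH 8, 0.01% Tween 20. Started with 1 mM NAD+ and 30 uM prostaglandin E2; NADH fluorescence (360/450 nm) read 5 times over 30-s intervals, last minus first.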
ALDH1A1 block: inhibitors of human aldehyde dehydrogenase 1A1 | P00352 | Purified ALDH1A1, NADH fluorescence, propionaldehyde substrate | Potency, µM (doses to about 75.3 µM), inactives show at the highest dose activity, negative = inhibition, usual class: inhibitors | actives 7.3% (n = 220,000) | AID 1030;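 further: potency means the concentration at half of the fitted maximal effect; plate controls were no enzyme wells and a reference inhibitor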
Target sequence (P00352 whole entry, looked up): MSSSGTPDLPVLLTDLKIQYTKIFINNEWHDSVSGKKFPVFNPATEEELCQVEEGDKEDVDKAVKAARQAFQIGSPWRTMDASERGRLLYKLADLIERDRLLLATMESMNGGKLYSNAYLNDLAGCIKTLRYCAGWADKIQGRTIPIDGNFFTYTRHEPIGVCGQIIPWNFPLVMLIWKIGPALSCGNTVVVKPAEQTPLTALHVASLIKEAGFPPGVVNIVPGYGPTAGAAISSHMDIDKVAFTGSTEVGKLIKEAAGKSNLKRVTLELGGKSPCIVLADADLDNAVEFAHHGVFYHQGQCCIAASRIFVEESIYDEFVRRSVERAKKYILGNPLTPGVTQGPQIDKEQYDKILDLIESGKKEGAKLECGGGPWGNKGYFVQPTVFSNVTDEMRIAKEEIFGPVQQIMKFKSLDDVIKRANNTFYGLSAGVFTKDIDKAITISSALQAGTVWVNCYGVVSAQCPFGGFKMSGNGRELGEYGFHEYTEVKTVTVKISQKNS
* hit, by the source's call; u = inconclusive; x = not tested or not shown; [ ] = remark or other dose. Unless noted, the call rests on the fitted dose curve; in most records, active means well fitted inhibition curve with a large enough effect (not every such curve was filed as active); inconclusive means small, poorly fitted or top-dose-only effect, or another doubt; inactive means no such curve, though single readings can be large or run the other way. Unless noted, on the % scale 0 is the no-effect control and ±100 the full control effect.

SMILES	PNC assembly inh	HPGD inh	ALDH1A1 block
CCOC(=O)C1CCCN(Cc2ccccc2F)C1 (centres undefined)	-89*	-5%	11µM*
CSCC[C@H](NC(=O)OC(C)(C)C)c1nnc(SCC=C(C)C)o1	-18	-5%	-9%
O=C(c1ccncc1)N1CCC2(CC1)CN(c1ccccc1)C2	x	-5%	u
O=C(CSc1nnc2sc3ccccc3n12)c1ccco1	-13	22µM*	16µM*
COC(=O)C1=C(CN2CCN(C)CC2)NC(=O)NC1c1cc(C)ccc1C (centres undefined)	u	0%	2%
CCCC(=O)NC1=C(C#N)C2(CCCC2)Cc2ccccc21	u	-11%	-5%
COc1ccc(S(=O)(=O)Nc2nnc(C(C)(C)C)s2)cc1	u	10µM*	10µM*
C=CCn1c(SCC(=O)N(C)C2CCS(=O)(=O)C2)nc2ccccc2c1=O (centres undefined)	x	x	4%
COc1ccc(C(c2nnnn2Cc2ccccc2)N2CCN(C(=O)c3ccco3)CC2)cc1 (centres undefined)	9	1%	28µM*
COc1ccc(Cl)cc1NC(=O)/C=C\C(=O)O	2	-3%	0%
CSc1ccccc1NC(=S)Nc1ccccc1C(F)(F)F	-4	-1%	6%
CCCCn1nnnc1SCC(=O)N1CCN(C(=O)c2ccco2)CC1	-8	-3%	u
C[C@H]1Cc2c(COc3ccccc3)nc3c(c2CO1)CN(C(=O)C1CCCCC1)CC3	x	-5%	-6%[13.5 µM]
N#Cc1cccc(S(=O)(=O)NCC(=O)OCC(=O)c2ccc[nH]2)c1	x	x	11%
O=C(COC(=O)COc1ccc(Cl)cc1)NCc1cccs1	5	u	7%
Cc1cc(NS(=O)(=O)c2ccc(NC(=O)c3ccoc3C)cc2)nc(C)n1	18	-19%	0%
CCCC1=NN(C(=O)Cc2ccc(OC)cc2)C(O)(C(F)(F)F)C1 (centres undefined)	u	-16%	4%
Cc1ccc(-c2csc(NC(=O)C3=NN(c4ccccc4)C(=O)CC3)n2)cc1	37	-16%	-9%
O=C(CNc1c(Br)cc(Br)cc1Br)NN=C1CCCCC1	-11	-12%	4%
C=CCC(C#Cc1ccccc1)[N+](C)(C)CC=C (centres undefined)	-8	-5%	3%
O=S1(=O)C=CC(N2CCOCC2)C1 (centres undefined)	u	-4%	3%
Cc1cc(C)nc(NN2C(=O)/C(=C/c3ccccc3)SC2=S)n1	-20	35µM*	u
COc1cc(-c2nc(CN3CCN(c4ncccn4)CC3)c(C)o2)ccc1F	x	x	0%
Cc1cc(C)cc(-n2nnc(C(=O)NCc3ccccc3Cl)c2N)c1	-16	-13%	u
CC12CCC(C(=O)Nc3cccc4ccccc34)(C1Br)C2(C)C (centres undefined)	-14	-4%	2%
SMILES	PNC assembly inh	HPGD inh	ALDH1A1 block
CCN(C(=O)c1cc2cc3ccc(C)cc3nc2o1)c1ccc(OC)cc1	-13	-18%	u
COc1ccccc1NC1=NC(C)(C)N=C(N)N1	-5	-6%	2%
CCOC(=O)c1ccc2c(c1)nc(SCC(=O)c1ccco1)n2CC	17	-29%	u
O=C(OC1CCOC1=O)c1ccc(S(=O)(=O)N2CCCCCC2)cc1 (centres undefined)	25	16µM*	u
Cc1cc(NC(=O)CSc2nccn2C)no1	x	x	7%
CCn1c(SCC(=O)Nc2cc3oc4ccccc4c3cc2OC)nnc1-c1cccs1	31	-4%	13µM*
COc1ccc2[nH]c(C)c(CCN(Cc3cccs3)C(=S)Nc3ccccc3)c2c1	-9	-7%	u
COc1cc(SC)ccc1C(=O)NC1CCCCC1	-25	22µM*	u
COc1ccc(NC(=O)Cn2nnc(-c3ccccc3NS(=O)(=O)c3ccccc3)n2)cc1	0	-16%	5%
CC(C(=O)Nc1ccccc1Sc1ccccc1)N(c1ccccc1)S(C)(=O)=O (centres undefined)	9	-9%	-8%
COc1cc2c(cc1OC)-c1nnc(-c3cccs3)n1C1(CCCC1)C2	17	u	u
COc1ccc(Nc2nc(-c3ccc(OC)cc3)cs2)cc1	x	x	-8%
Cc1ccc(NC(=O)CSc2nnc(CN3CCOCC3)n2C)cc1C	31	-18%	32µM*
O=C(C1=C[C@H](c2ccccc2)C[C@H](OCc2ccc(CO)cc2)O1)N1CCN(Cc2ccccc2)CC1	x	x	14µM*
CCOC(=O)C1=C(C)NC2=C(C1c1ccc([N+](=O)[O-])cc1)S(=O)(=O)c1ccccc12 (centres undefined)	1	-24%	2.5µM*
Cc1ccc(C(=O)NC(=S)Nc2ccc(S(=O)(=O)N(C)c3ccccc3)cc2)cc1	u	-7%	11µM*
COCCn1c(-c2ccc(OC)cc2)nc2ccccc21	37	-21%	u
Cc1sc2nc(CN3CCOCC3)nc(N3CCC(C(N)=O)CC3)c2c1C	44	-5%	1%
COc1ccc(/C=N/NS(=O)(=O)c2ccccc2)cc1OS(=O)(=O)c1ccccc1	-24	-6%	u
COc1ccc(/C=C/C(=O)CC(O)(c2ccccc2)C(F)(F)F)cc1 (centres undefined)	-100*	-19%	u
OCCN1CCN(CCCc2c3c(cc4c2CCC4)CCC3)CC1	-24	-14%	-12%
CN(Cc1ccccc1)c1ncc(C=O)s1	x	x	7.1µM*
CC(=O)Nc1ccc(S(=O)(=O)NCCNc2ccccc2[N+](=O)[O-])cc1	x	x	4.5µM*
CC(CCc1ccccc1)NC(=O)C1CCN(c2nnc(-n3cccc3)s2)CC1 (centres undefined)	u	-11%	-5%
Cc1cc(C)nc(SCc2ccc(C(=O)N/N=C3\CC(C)CC(C)(C)C3)cc2)n1 (centres undefined)	-4	x	7.9µM*
SMILES	PNC assembly inh	HPGD inh	ALDH1A1 block
COCCSc1ccccc1C(=O)NCc1ccco1	30	8.9µM*	14µM*
O=C(N/N=C/c1cccc(O)c1)c1ccc(COc2ccccc2Br)cc1	-124*	u	-15%
Cc1ccc2cc(CN(Cc3ccc(F)cc3)Cc3nnnn3C3CCCC3)c(=O)[nH]c2c1	u	-26%	14µM*
CN(C)CCN1C(=O)C(O)=C(C(=O)c2cc3ccccc3o2)C1c1ccccn1 (centres undefined)	u	-11%	-3%
CCCCNC1C(CC)C(CCC)C(C#N)(C#N)C1(C#N)C#N (centres undefined)	11	-23%	-4%
O=C(O)c1ccccc1-c1ccccc1C(=O)NCCCO	44	-11%	-4%
O=C(COc1ccccc1)N1CCN(C(=O)Cc2ccccc2)CC1	-6	-8%	-2%
CCCCOCC1CN(c2ccccc2)C(=O)CS1 (centres undefined)	5	-5%	13µM*
CCC1(C)NC(=O)N(/N=C/c2cc(OC)c(O)c(OC)c2)C1=O (centres undefined)	x	x	10µM*
CC([NH2+][O-])C(C)(C)NO (centres undefined)	-14	-10%	9%
CCN(CC)S(=O)(=O)c1ccc(N2CCOCC2)c(NC(=O)C2CCCC2)c1	-2	-16%	-7%
Cc1ccnc(N2CCC(C(=O)Nc3cccc(C(F)(F)F)c3)CC2)n1	-29	-25%	-19%
Cc1ccc(C(=O)Oc2ccccc2N2C(=O)C3CCCCC3C2=O)cc1 (centres undefined)	-4	-1%	10%
COc1cc2c(C=O)c3c4c(cc(OC)c(OC)c4c2cc1OC)CCN3C	x	-23%	u
